Assay results from PubChem BioAssay AID1159580 (chemical genetic matrix, 2015).
Hit rate of the full screen: of about 5,500 compounds, about 2,000 (36%) were called active. Another 18% or so got no clear call; they are omitted. This is one part of the list. A number with no mark means an inactive call. Cut-off read from the data, not from the text of the source: active = normalized growth mostly below about 0.91 (no sharp cut-off); inconclusive = no clear call, values can overlap the other calls; inactive = mostly above about 0.92.

Assay: chemical genetic growth profiling, strain panel (AID 1159580);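 note: tested at 20 µM; growth read once vehicle control cultures reached saturation at 30 °C; 1 = growth at the plate median or of vehicle wells; lower values mean less growth of the strain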
Settings: growth OD
[1] = S. cerevisiae deletion strains, locus YAL013W, strain DEP1, hits give low values
[2] = S. cerevisiae deletion strains, locus YBR229C, strain ROT2, hits give low values
[3] = S. cerevisiae deletion strains, locus YDL101C, strain DUN1, hits give low values
[4] = S. cerevisiae deletion strains, locus YDR150W, strain NUM1, hits give low values
[5] = S. cerevisiae deletion strains, locus YEL061C, strain CIN8, hits give low values
[6] = S. cerevisiae deletion strains, locus YGR078C, strain PAC10, hits give low values
[7] = S. cerevisiae deletion strains, locus YGR229C, strain SMI1, hits give low values
[8] = S. cerevisiae deletion strains, locus YHR030C, strain SLT2, hits give low values
[9] = S. cerevisiae deletion strains, locus YHR087W, strain rtc3, hits give low values
[10] = S. cerevisiae deletion strains, locus YJR043C, strain POL32, hits give low values
[11] = S. cerevisiae deletion strains, locus YJR075W, strain HOC1, hits give low values
[12] = S. cerevisiae deletion strains, locus YKL190W, strain CNB1, hits give low values
[13] = S. cerevisiae deletion strains, locus YLR039C, strain RIC1, hits give low values
[14] = S. cerevisiae deletion strains, locus YLR058C, strain SHM2 (second series), hits give low values
[15] = S. cerevisiae deletion strains, locus YLR085C, strain ARP6, hits give low values
[16] = S. cerevisiae deletion strains, locus YLR262C, strain YPT6, hits give low values
[17] = S. cerevisiae deletion strains, locus YML094W, strain GIM5, hits give low values
[18] = S. cerevisiae deletion strains, locus YMR219W, strain ESC1, hits give low values
[19] = S. cerevisiae deletion strains, locus YMR263W, strain SAP30, hits give low values
[20] = S. cerevisiae deletion strains, locus YMR307W, strain GAS1, hits give low values
[21] = S. cerevisiae deletion strains, locus YNL153C, strain GIM3, hits give low values
[22] = S. cerevisiae deletion strains, locus YNL298W, strain CLA4 (second series), hits give low values
[23] = S. cerevisiae deletion strains, locus YNL322C, strain KRE1, hits give low values
[24] = S. cerevisiae deletion strains, locus YNR030W, strain Alg12, hits give low values
[25] = S. cerevisiae deletion strains, locus YPL055C, strain LGE1, hits give low values
[26] = S. cerevisiae deletion strains, locus YPL241C, strain CIN2, hits give low values
[27] = S. cerevisiae deletion strains, locus YPR135W, strain CTF4, hits give low values
[28] = S. cerevisiae strains, strain wild type, hits give low values
[29] = S. cerevisiae deletion strains, locus YCL061C, strain MRC1, hits give low values
[30] = S. cerevisiae deletion strains, locus YNL128W, strain TEP1, hits give low values
[31] = S. cerevisiae deletion strains, locus YOL006C, strain TOP1, hits give low values

N#CCC(=O)N(Cc1ccccc1F)C(=O)NC1CCCCC1
normalized growth [1]: 0.993
normalized growth [2]: 1.01
normalized growth [3]: 0.994
normalized growth (S. cerevisiae deletion strains, locus YDL134C, strain PPH21, hits give low values): 0.98
normalized growth [4]: 0.997
normalized growth [5]: 1
normalized growth [6]: 0.994
normalized growth [7]: 0.987
normalized growth [8]: 0.957
normalized growth [9]: 0.974
normalized growth [10]: 0.994
normalized growth [11]: 0.963
normalized growth [12]: 1
normalized growth [13]: 0.915
normalized growth [14]: 1
normalized growth [15]: 0.989
normalized growth [16]: 0.935
normalized growth [17]: 0.996
normalized growth [18]: 0.998
normalized growth [19]: 1
normalized growth [20]: 0.913
normalized growth [21]: 0.988
normalized growth [22]: 1.01
normalized growth [23]: 1.01
normalized growth [24]: 0.986
normalized growth [25]: 1.01
normalized growth [26]: 0.994
normalized growth [27]: 0.866
normalized growth [28]: 0.997

O=C(O)c1cccc([N+](=O)[O-])c1C(=O)Nc1ccc(F)cc1
normalized growth [1]: 1.01
normalized growth [2]: 0.996
normalized growth [29]: 1.01
normalized growth [3]: 1.01
normalized growth [4]: 1.03
normalized growth [5]: 0.98
normalized growth [6]: 1.01
normalized growth [8]: 1.1
normalized growth [9]: 0.965
normalized growth [10]: 1
normalized growth [11]: 1.01
normalized growth [12]: 0.986
normalized growth [13]: 1.22 [resistant] (active)
normalized growth [14]: 0.991
normalized growth [15]: 1
normalized growth [16]: 1.19 [resistant] (active)
normalized growth [17]: 1.01
normalized growth [18]: 0.998
normalized growth [19]: 0.996
normalized growth [20]: 0.932
normalized growth [30]: 0.984
normalized growth [21]: 1.01
normalized growth [22]: 0.97
normalized growth [23]: 1.02
normalized growth [24]: 0.996
normalized growth [25]: 0.979
normalized growth [26]: 1.04
normalized growth [27]: 1.04

COC(=O)c1cccc([N+](=O)[O-])c1-c1c(C(=O)OC)cccc1[N+](=O)[O-]
normalized growth [1]: 0.995
normalized growth [2]: 1.01
normalized growth [29]: 1.03
normalized growth [3]: 1.03
normalized growth [4]: 1.02
normalized growth [5]: 0.983
normalized growth [6]: 1.03
normalized growth [8]: 1.06
normalized growth [9]: 0.997
normalized growth [10]: 1.01
normalized growth [11]: 0.981
normalized growth [13]: 0.994
normalized growth [14]: 0.999
normalized growth [15]: 1.03
normalized growth [16]: 0.97
normalized growth [17]: 0.988
normalized growth [18]: 0.99
normalized growth [19]: 1.03
normalized growth [20]: 0.971
normalized growth [30]: 0.999
normalized growth [21]: 1.03
normalized growth [22]: 1.02
normalized growth [23]: 1
normalized growth [24]: 1.03
normalized growth [31]: 1.08
normalized growth [25]: 0.974
normalized growth [26]: 1
normalized growth [27]: 1.06
normalized growth [28]: 1.02

CC(C)(C)c1cc(C(=O)NN)n[nH]1
normalized growth [1]: 1.01
normalized growth [2]: 1.01
normalized growth [3]: 0.973
normalized growth [4]: 0.995
normalized growth [5]: 1.01
normalized growth [6]: 0.996
normalized growth [7]: 1
normalized growth [8]: 1.06
normalized growth [9]: 1
normalized growth (S. cerevisiae deletion strains, locus YJL187C, strain SWE1, hits give low values): 0.988
normalized growth [10]: 0.997
normalized growth [11]: 0.979
normalized growth [13]: 1.08
normalized growth [14]: 0.995
normalized growth [15]: 1.15
normalized growth [16]: 1.04
normalized growth [17]: 1.04
normalized growth [18]: 1
normalized growth [19]: 0.984
normalized growth [20]: 1
normalized growth [21]: 0.991
normalized growth [22]: 1.01
normalized growth [23]: 0.997
normalized growth [24]: 1
normalized growth [31]: 1.09
normalized growth [25]: 1.04
normalized growth [26]: 0.953
normalized growth [27]: 1.21
normalized growth [28]: 1.01

CC(C)(C)c1ccc(-c2cc(NC(=O)c3ccc(Cl)cc3)n[nH]2)cc1
normalized growth (S. cerevisiae deletion strains, locus YAR019C, strain CDC15, hits give low values): 0.986
normalized growth (S. cerevisiae deletion strains, locus YBL105C, strain PKC1, hits give low values): 1.02
normalized growth (S. cerevisiae deletion strains, locus YBR135W, strain CKS1, hits give low values): 1.02
normalized growth (S. cerevisiae deletion strains, locus YBR136W, strain MEC1, hits give low values): 1.01
normalized growth (S. cerevisiae deletion strains, locus YBR160W, strain CDC28, hits give low values): 0.99
normalized growth (S. cerevisiae deletion strains, locus YDL017W, strain CDC7, hits give low values): 1
normalized growth (S. cerevisiae deletion strains, locus YDL028C, strain MPS1, hits give low values): 1.03
normalized growth [3]: 1.01
normalized growth (S. cerevisiae deletion strains, locus YDL108W, strain KIN28, hits give low values): 1.01
normalized growth (S. cerevisiae deletion strains, locus YDL132W, strain cdc53, hits give low values): 1.03
normalized growth (S. cerevisiae deletion strains, locus YDL214C, strain PRR2, hits give low values): 1.04
normalized growth (S. cerevisiae deletion strains, locus YDR052C, strain DBF4, hits give low values): 0.995
normalized growth (S. cerevisiae deletion strains, locus YDR054C, strain cdc34, hits give low values): 1.01
normalized growth (S. cerevisiae deletion strains, locus YDR226W, strain ADK1, hits give low values): 1.01
normalized growth (S. cerevisiae deletion strains, locus YDR477W, strain SNF1, hits give low values): 1.02
normalized growth (S. cerevisiae deletion strains, locus YER123W, strain YCK3, hits give low values): 1.01
normalized growth (S. cerevisiae deletion strains, locus YER133W, strain GLC7, hits give low values): 1.02
normalized growth (S. cerevisiae deletion strains, locus YFL009W, strain cdc4, hits give low values): 1.02
normalized growth (S. cerevisiae deletion strains, locus YFL029C, strain CAK1, hits give low values): 1.01
normalized growth (S. cerevisiae deletion strains, locus YFR003C, strain YPI1, hits give low values): 1.01
normalized growth (S. cerevisiae deletion strains, locus YFR019W, strain FAB1, hits give low values): 1.01
normalized growth (S. cerevisiae deletion strains, locus YFR028C, strain CDC14, hits give low values): 1.01
normalized growth (S. cerevisiae deletion strains, locus YGR040W, strain KSS1, hits give low values): 1.03
normalized growth (S. cerevisiae deletion strains, locus YGR052W, strain FMP48, hits give low values): 0.995
normalized growth (S. cerevisiae deletion strains, locus YGR092W, strain DBF2, hits give low values): 0.933
normalized growth [8]: 1.08
normalized growth (S. cerevisiae deletion strains, locus YHR079C, strain IRE1, hits give low values): 1.1
normalized growth (S. cerevisiae deletion strains, locus YHR082C, strain KSP1, hits give low values): 1.1
normalized growth (S. cerevisiae deletion strains, locus YHR205W, strain SCH9, hits give low values): 0.96
normalized growth (S. cerevisiae deletion strains, locus YIL147C, strain SLN1, hits give low values): 1.04
normalized growth (S. cerevisiae deletion strains, locus YJL095W, strain BCK1, hits give low values): 0.999
normalized growth (S. cerevisiae deletion strains, locus YJL128C, strain PBS2, hits give low values): 0.978
normalized growth (S. cerevisiae deletion strains, locus YJL157C, strain FAR1, hits give low values): 1.01
normalized growth (S. cerevisiae deletion strains, locus YJR016C, strain ILV3, hits give low values): 1.03
normalized growth (S. cerevisiae deletion strains, locus YJR066W, strain TOR1 (second series), hits give low values): 0.983
normalized growth (S. cerevisiae deletion strains, locus YJR066W, strain TOR1, hits give low values): 1.05
normalized growth (S. cerevisiae deletion strains, locus YKL048C, strain ELM1, hits give low values): 1.03
normalized growth (S. cerevisiae deletion strains, locus YKL067W, strain YNK1, hits give low values): 1.02
normalized growth (S. cerevisiae deletion strains, locus YKL101W, strain HSL1, hits give low values): 1.05
normalized growth (S. cerevisiae deletion strains, locus YKL193C, strain SDS22, hits give low values): 1.03
normalized growth (S. cerevisiae deletion strains, locus YKL203C, strain TOR2, hits give low values): 1.09
normalized growth (S. cerevisiae deletion strains, locus YLR113W, strain HOG1, hits give low values): 1.03
normalized growth (S. cerevisiae deletion strains, locus YLR133W, strain CKI1, hits give low values): 1.02
normalized growth (S. cerevisiae deletion strains, locus YLR403W, strain SFP1, hits give low values): 0.971
normalized growth (S. cerevisiae deletion strains, locus YML070W, strain DAK1, hits give low values): 1.04
normalized growth (S. cerevisiae deletion strains, locus YMR001C, strain CDC5, hits give low values): 1
normalized growth (S. cerevisiae deletion strains, locus YMR205C, strain PFK2 (second series), hits give low values): 0.99
normalized growth (S. cerevisiae deletion strains, locus YMR277W, strain FCP1, hits give low values): 1.02
normalized growth (S. cerevisiae deletion strains, locus YNL006W, strain LST8, hits give low values): 0.999
normalized growth (S. cerevisiae deletion strains, locus YNL020C, strain ARK1, hits give low values): 1.03
normalized growth (S. cerevisiae deletion strains, locus YNL161W, strain CBK1, hits give low values): 1.02
normalized growth (S. cerevisiae deletion strains, locus YNL183C, strain NPR1, hits give low values): 1.04
normalized growth (S. cerevisiae deletion strains, locus YNL207W, strain RIO2, hits give low values): 1.01
normalized growth (S. cerevisiae deletion strains, locus YNL222W, strain SSU72, hits give low values): 0.992
normalized growth (S. cerevisiae deletion strains, locus YNL307C, strain MCK1 (second series), hits give low values): 1
normalized growth (S. cerevisiae deletion strains, locus YOL078W, strain AVO1, hits give low values): 1.01
normalized growth (S. cerevisiae deletion strains, locus YOL136C, strain PFK27, hits give low values): 1.03
normalized growth (S. cerevisiae deletion strains, locus YOR061W, strain CKA2, hits give low values): 0.993
normalized growth (S. cerevisiae deletion strains, locus YOR119C, strain RIO1, hits give low values): 1.1
normalized growth (S. cerevisiae deletion strains, locus YOR231W, strain MKK1, hits give low values): 1.02
normalized growth (S. cerevisiae deletion strains, locus YOR329C, strain SCD5, hits give low values): 1.04
normalized growth (S. cerevisiae deletion strains, locus YPL031C, strain PHO85, hits give low values): 1.02
normalized growth (S. cerevisiae deletion strains, locus YPL153C, strain RAD53, hits give low values): 1.01
normalized growth (S. cerevisiae deletion strains, locus YPL204W, strain HRR25, hits give low values): 1.01
normalized growth (S. cerevisiae deletion strains, locus YPL209C, strain IPL1, hits give low values): 1.01
normalized growth (S. cerevisiae deletion strains, locus YPL256C, strain CLN2, hits give low values): 1.21 [resistant] (active)
normalized growth (S. cerevisiae deletion strains, locus YPR025C, strain CCL1, hits give low values): 1
normalized growth (S. cerevisiae deletion strains, locus YPR106W, strain ISR1, hits give low values): 1.01
normalized growth (S. cerevisiae deletion strains, locus YPR111W, strain DBF20, hits give low values): 1
normalized growth (S. cerevisiae deletion strains, strain NNK1, hits give low values): 1.01
normalized growth (S. cerevisiae deletion strains, strain TSCII, hits give low values): 1.03
